Source: ChEMBL document CHEMBL3988442, “University of Dundee, Small-Polar-MMV Screening Library” (2021)
The campaign covered roughly 38,000 compounds. About 1,200 (3.2%) showed an effect of 50% or more. The median lay at about -58%. For the sample, strong results were picked, then their nearest neighbours and some compounds at random.

What follows are compounds tested on Plasmodium falciparum (assay: Calibr Malaria Delayed Death Assay SOP). Settings: concentration 4.99e-06 (unit not given; other assays of the set use mol/L).
Assay type: functional, organism-based
Parameters: scale not given: in the data most compounds retested in dose-response had high values

| SMILES | Percent Effect |
| --- | --- |
| CC(C)(C)OC(=O)N1CCCc2ccc(NCc3ccon3)cc21 | -36.28% |
| CCc1nc(N2CCC3(CC2)OCCCC3O)ncc1C (stereo unspecified) | -35.89% |
| Cc1ccc(CN2CCC3(CCCN(C(=O)N(C)C)C3)C2)cc1 (stereo unspecified) | -64.1% |
| O=C(O)C(F)(F)F.O=C(c1c[nH]cn1)N1CCC(F)(F)C2(CCN(c3ncccn3)C2)C1 (stereo unspecified) | -29.78% |
| COc1ccc2c(c1)C(NCCc1c(C)noc1C)CCCO2 (stereo unspecified) | 29.88% |
| O=C(NCc1cccnc1N1CCc2ccccc2C1)c1cc(=O)[nH][nH]1 | -96.6% |
| CCc1c(C)sc2nc3n(CC(N)=O)nc(SC)n3c(=O)c12 | -38.8% |
| O[C@@H]1CN(Cc2cc(Cl)cc3cccnc23)C[C@@H]1O | -71.8% |
| CC(C1CCN(Cc2ccc(OC(F)F)cc2)CC1)N1CCOCC1 (stereo unspecified) | -27.61% |
| COc1cccc(CNCc2ccccc2Cl)c1O | 76.29% |
| CCNC(=O)[C@@H]1C[C@H](N)CN1c1cc(CC)nc(N(C)C)n1 | -75.2% |
| COc1ccc(CCNC(C)c2ccc3[nH]c(=O)[nH]c3c2)cc1OC (stereo unspecified) | -75.57% |
| CC(C(=O)Nc1cccc(Cl)c1SC(F)F)S(C)(=O)=O (stereo unspecified) | -87.5% |
| CCC(OC)C(=O)NCc1cc2n(n1)CCCN(C1CCCCC1)C2 (stereo unspecified) | -16.19% |
| CCOC(=O)N1CCc2ccccc2C12CCNCC2.Cl | 52.81% |
| Cc1c(C)n(Cc2ccccn2)c2nc3c(c(N)c12)CCCCCC3 | 58.63% |
| CCCN(CCC)c1ncc(S(=O)(=O)c2ccc(C)cc2)c(N)n1 | 12.69% |
| CC(C)(C)OC(=O)N1CCN(c2nnc(Br)s2)CC1 | -125.7% |
| CCC(O)(CNCc1cc[nH]n1)c1ccc(Br)cc1 (stereo unspecified) | 76.25% |
| COCCN(C)C[C@@H]1CCC[C@@H]2CN(Cc3ccc(OC)nc3)C[C@@H]21.O=C(O)C(F)(F)F.O=C(O)C(F)(F)F | 78.92% |
| NC(=O)NC(=O)CCN1CCN(c2nccs2)CC1 | -12.95% |
| CCCN(C(=O)CN1CCn2c(nnc2C2CC2)C1)C1=CCCCC1 | -109.1% |
| Cc1nc(-c2cccc(N3CCC(N4CCCC(C#N)C4)CC3)c2)cs1 (stereo unspecified) | -24.98% |
| CC(C)(C)n1cc(C2=CCN(CCN3CCCCCC3)CC2)cn1 | 70.18% |
| O=C(O)C(F)(F)F.O=S(=O)(C1CC1)N1CCO[C@H]2[C@@H](Oc3cccnc3)CC[C@@H]21 | -17.81% |
| O=C(Cn1cc(C2CC2)nn1)N(Cc1ccco1)Cc1cccs1 | -76.11% |

| SMILES | Percent Effect |
| --- | --- |
| O=C(O)c1cccc(N2CCC(Oc3cccc(F)c3)CC2)n1 | -36.51% |
| O=C1CC2(CCN(CC3CC3)CC2)CN1Cc1cc(F)cc(F)c1 | 9.433% |
| Cn1cccc1C(CNC(=O)COc1ccc(Cl)cc1Cl)N1CCCC1 (stereo unspecified) | 74.07% |
| O=C(c1ccccc1)N1CC[C@H]2C[C@H](c3nccs3)O[C@@H]2C1 | -4.41% |
| CC(NC(=O)N1CCN(c2cccs2)CC1)c1ccc(C#N)cc1 (stereo unspecified) | 61% |
| CC(C)(C)OC(=O)NC1CCCN(Cc2cccc(O)c2)C1 (stereo unspecified) | 51.54% |
| O=C(NC1CC1)C1CCCN(c2cccc(C(F)(F)F)n2)C1 (stereo unspecified) | 11.64% |
| c1cnn(CC2CCN(c3nc(C4CC4)nc4c3CCNCC4)CC2)c1 | 90.7% |
| Cc1cc(CN2C[C@@H]3COC[C@@H](C(=O)N4CCCCO4)[C@@H]3C2)no1.O=C(O)C(F)(F)F | -37.6% |
| Cc1ccc(OCC(=O)NC2CCN(S(C)(=O)=O)CC2)cc1 | -121.3% |
| Cc1noc(C)c1CN1CC2(CCN(Cc3c[nH]cn3)CC2)CC1=O | -101.4% |
| CCc1nccn1-c1cncc(C2CCCN2Cc2ccccn2)n1 (stereo unspecified) | -28.75% |
| COc1cccc(CN(C)C(=O)CN2CC(n3nc(C)cc3C)C2)c1 | 62.45% |
| CCOC(C)C(=O)N1CCN(S(C)(=O)=O)CC1 (stereo unspecified) | -95.85% |
| NC(=O)c1ccccc1NC(=O)CCN1CCN(CCO)CC1 | -1.535% |
| CCS(=O)(=O)NC1CCCN(c2cc(C)ccc2F)C1=O (stereo unspecified) | 0.205% |
| CC(C)(C)C(=O)NCCNCc1ccc(Cl)c2cccnc12 | 76.99% |
| COc1ccc(C)cc1NC(=O)Nc1cnc(N2CCCC2)nc1 | -31.15% |
| CCc1cnc(C)nc1N1CCC(Cc2cccc(C(=O)O)c2)C1 (stereo unspecified) | -30.8% |
| Cc1ccc(CN(C)C(=O)CCn2c(=O)n(C)c3ccccc32)o1 | -119.3% |
| CCc1nc(CN2CCCC(N(C)Cc3cnc(C)cn3)C2)no1 (stereo unspecified) | -35.57% |
| Cc1ccc(OCC2CCCN(c3nc(CO)cs3)C2)cc1 (stereo unspecified) | -23.08% |
| Cc1noc(C(C)NC(=O)[C@@H](C)NC(=O)OC(C)(C)C)n1 (stereo partly specified) | -163.7% |
| Cc1c(C)n(Cc2ccncc2)c2nc3c(c(N)c12)CCCC3 | -16.59% |
| Cc1ccc2nc(C(=O)N3CC(c4cccnc4)C3)cn2c1 | -27.83% |
